The text below walks through data of PubChem BioAssay (NCI).

Holding throughout (test): NCI-60 one-dose screen, 48 h (100 = growth as untreated, 0 = no growth, -100 = all killed)
Settings in all cases: 10 µM unless noted

Assay [1] deals with HCT-15 colon.
The test system of assay [2] is HT29 colon.
Assay [3] deals with SNB-75 CNS.
Assay [4] concerns SNB-19 CNS.
Assay [5] relates to U251 CNS.
The subject of assay [6] is PC-3 prostate.
Assay [7] deals with SK-MEL-5 melanoma.
The test system of assay [8] is UACC-62 melanoma.
In assay [9] the test system is LOX IMVI melanoma.
In assay [10] the test system is SK-MEL-28 melanoma.
Assay [11] deals with SK-MEL-2 melanoma.
The test system of assay [12] is EKVX NSCLC.
The subject of assay [13] is SN12C renal.
In assay [14] the test system is UO-31 renal.
Assay [15] concerns TK-10 renal.
For assay [16], the system named is ACHN renal.
Assay [17] has as its system CAKI-1 renal.
Assay [18] deals with A498 renal.
Assay [19] relates to CCRF-CEM leukemia.
For assay [20], the system named is MOLT-4 leukemia.

This is part of a sample that, as a whole, favours compounds with a hit. Of some 83,000 tested, about 20% had one in any assay.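 Single-concentration screen, 48 h exposure, 96-well plates. Endpoint: percent growth. Below 10 = active.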 A number with no mark means an inactive call. The source made the active and inactive calls.

Regarding `CCOC(=O)C/C(=N\Nc1cc(=O)[nH]c2ccc(C)cc12)C(=O)OCC`, the growth was 103% in assay [1]; 112% in [2]; 94.7% in assay [3]; 97.8% in assay [4]; 103% in assay [5]; 91.4% in assay [6]. The growth is 96.8% in assay [7]; 91.1% in assay [8]; 102% in assay [9]; 99.3% in [10]; 108% in assay [11]; 109% in assay [12]. The growth is 101% in assay [13]; 86.7% in assay [14]; 101% in assay [15]; 99% in assay [16]; 94.6% in assay [17]; 112% in [18]. For the same compound, the growth is -57.2% (active) in assay [19] and 18.3% in [20].

`CN(C)c1ccc(/C=N\NC(=O)c2ccc3nc(-c4ccc(Cl)cc4)[nH]c3c2)cc1`: the growth in assay [1] is 66.8%; in assay [2] it was 4.33% (active); in [3] it was 97.2%; in assay [4], 60.4%; in assay [5], 1.62% (active); in assay [6], 46.8%. The growth in assay [7] was 89%; in assay [8] it was 88.2%; in assay [9], 34%; in assay [10] it was 71.9%; in assay [11], 83.3%; in assay [12] it was 73.2%. The growth was 41.2% in [13]; 75.4% in assay [14]; 94.4% in assay [15]; 35.7% in [16]; 84.9% in assay [17]; 72.9% in assay [18]. In addition, the growth was 21.4% in assay [19] and 23.6% in assay [20].

Consider `COC1C(O)CC(OC2CC(OC3CC(O[C@@H]4C(=O)c5c(cc6cc(OC7CC(OC8CC(O)C(O)C(C)O8)C(O)C(C)O7)c(C)c(O)c6c5O)CC4[C@H](OC)C(=O)O)OC(C)C3O)OC(C)C2O)OC1C` (stereo not given in full), for which the growth in [1] was 48.6%; in assay [2] it was 20.3%; in assay [3], -22.7% (active); in [4], 21.4%; in [5], 0.444% (active); in [6], 21.8%. The growth in assay [7] is -45.9% (active); in assay [8], -0.0213% (active); in [9], -12.7% (active); in assay [10], 3.33% (active); in assay [11], -34.2% (active); in assay [12], 40.4%. The growth in assay [13] is 20.7%; in assay [14], 1.52% (active); in assay [15], 34.1%; in assay [16], 2.86% (active); in assay [17], 18.1%; in assay [18], -15.2% (active). In addition, the values for the growth in assay [19] and in [20] were 46.1% and 27.2%, respectively.

As to `COc1cc(Cc2cc(OC)c(O)c(OC)c2)cc(OC)c1O`, the growth in assay [1] is 60.9%; in [2] it was 110%; in [3] it was 82.2%; in [4] it was 102%; in assay [5], 102%; in assay [6], 80.2%. The growth in assay [7] is 101%; in assay [8], 94.9%; in assay [9], 80.7%; in assay [10], 82.4%; in assay [11] it was 76.6%; in assay [12], 110%. The growth in [13] is 97.7%; in [14], 120%; in assay [15] it was 107%; in assay [16], 106%; in assay [17] it was 73.9%; in [18], 88.6%. Further, the growth in assay [19] was 59.9%; in assay [20] it was 74.9%.

Regarding `Nc1cc(Br)cc2c1[nH]c(=O)c1ccccc12`, the growth was 110% in [1]; 114% in assay [2]; 81.7% in [3]; 102% in assay [4]; 90.7% in assay [5]; 89.6% in assay [6]. For the same compound, the growth in assay [7] was 96.5%; in [8], 100%; in assay [9], 95.5%; in assay [10], 101%; in assay [11] it was 112%; in assay [12], 82%. Also, the growth in [13] is 88.6%; in [14], 81.4%; in [15] it was 104%; in [16] it was 102%; in assay [17], 82.5%; in assay [18], 92.5%. The growth in [19] was 93.2%; in assay [20], 80.5%.

In the case of `Oc1c(I)cc(I)cc1CN(Cc1ccccn1)Cc1ccccn1`, the growth was 21.3% in [1]; 25.5% in [2]; 30% in [3]; 22.3% in [4]; 7% (active) in [5]; 28% in assay [6]. Moreover, the growth in assay [7] is -33.5% (active); in [8] it was 3.88% (active); in assay [9] it was 7.25% (active); in assay [10], 28.5%; in [11], 21.6%; in [12], 13%. The growth in assay [13] is 27.3%; in assay [14], -19.2% (active); in assay [15] it was 8.19% (active); in [16], 10.4%; in assay [17], 0.0911% (active); in [18], 22.3%. In addition, the results for the growth in assay [19] and in assay [20] were 9.21% (active) and 5.38% (active), respectively.

For `O=C1/C(=C/c2ccccn2)SC(=S)N1N1CCOCC1`, the growth in [1] was 102%; in assay [2], 103%; in [3] it was 90.4%; in [4] it was 101%; in assay [5], 98.1%; in [6] it was 94.6%. The growth in [7] is 99.2%; in assay [8], 92.8%; in assay [9], 97.8%; in assay [10], 105%; in assay [11], 89.8%; in [12] it was 90.6%. Also, the growth in assay [13] was 93.6%; in [14], 71.9%; in assay [15], 98.5%; in assay [16], 99.5%; in assay [17], 92.6%; in [18], 102%. The growth is 84.2% in assay [19] and 101% in assay [20].
